Where “and” joins values, the source holds several entries; their conditions need not be identical. Equal entries are not always repeated. A structure can be active in one record and inactive in another. Calls of active or inactive are those of the source. Unless noted, no rule for the calls is given here.
What was measured:
[1] = test system: Wnt5a (protein binding on small-molecule microarray); test: small molecules binding Wnt5a protein – biophysical, small-molecule microarray, 635/667 nm fluorescence, primary screen (AID 1142); settings: 635 nm fluorescence, higher = more signal;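 also: fluorescence read at 667 nm with signal to noise per printed feature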
[2] = ATP-based viability of Huh7 replicon cells – cell-based, CellTiter-Glo luminescence, basal, 48 h, cytotoxicity control for HCV replication inhibitor project, primary screen (AID 1143); settings: higher = more signal, called active from +8 up or from −8 down;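 also: Huh7 hepatoma cells carrying a hepatitis C replication reporter with no stimulus; test concentration not given here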
[3] = Pseudomonas biofilm growth suppression – PAO1 strain, BacTiter-Glo luminescence, LB-PBS, primary screen (AID 1144); settings: P. aeruginosa PAO1 biofilm, 12 h, higher = more signal
[4] = basal CRE-LacZ reporter activity in PC12 – cell-based, unstimulated, primary screen (AID 1145); settings: no forskolin, luminescence, 4.5 h, higher = more signal, called active from +8 up or from −8 down
[5] = forskolin-driven CRE-LacZ activity in PC12 – cell-based, CRE-LacZ reporter, forskolin-stimulated, primary screen (AID 1146); settings: luminescence, 4.5 h, higher = more signal, called active from +8 up or from −8 down;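 also: PC12 cells with 6xCRE LacZ reporter stimulated by forskolin 10 µM; beta-galactosidase reporter signal reflecting CREB driven transcription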
[6] = target: Streptavidin (Streptomyces avidinii) (UniProt P22629); test: compounds binding control protein streptavidin – biophysical, small-molecule microarray, 635/667 nm fluorescence, artefact control for SMM compound annotation, primary screen (AID 1147); settings: higher = more signal;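 also: signal reflects streptavidin binding to arrayed compounds as a control protein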
Chain of Streptavidin (Streptomyces avidinii) (P22629 whole entry, looked up): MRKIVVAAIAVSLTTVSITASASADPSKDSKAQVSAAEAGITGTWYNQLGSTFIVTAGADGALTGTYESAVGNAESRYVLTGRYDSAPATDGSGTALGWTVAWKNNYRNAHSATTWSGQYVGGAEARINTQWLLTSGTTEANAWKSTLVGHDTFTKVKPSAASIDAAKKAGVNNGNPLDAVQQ

[7] = probe aInhba binding on compound microarray – biochemical, small-molecule microarray, 635/667 nm fluorescence, primary screen (AID 1148); settings: higher = more signal;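 also: score merges 667nm spot fluorescence with signal-to-noise for antibody binding to printed compounds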
Torsin-1A (Homo sapiens) [8] = target: Torsin-1A (Homo sapiens) (UniProt O14656); test: TOR1A wild-type binding on microarray – cell lysate, small-molecule microarray, lysate, 635/667 nm, primary screen (AID 1149); settings: COS7 hTOR1A-WT lysate, 635 nm fluorescence, higher = more signal
Chain of Torsin-1A (Homo sapiens) (O14656 whole entry, looked up): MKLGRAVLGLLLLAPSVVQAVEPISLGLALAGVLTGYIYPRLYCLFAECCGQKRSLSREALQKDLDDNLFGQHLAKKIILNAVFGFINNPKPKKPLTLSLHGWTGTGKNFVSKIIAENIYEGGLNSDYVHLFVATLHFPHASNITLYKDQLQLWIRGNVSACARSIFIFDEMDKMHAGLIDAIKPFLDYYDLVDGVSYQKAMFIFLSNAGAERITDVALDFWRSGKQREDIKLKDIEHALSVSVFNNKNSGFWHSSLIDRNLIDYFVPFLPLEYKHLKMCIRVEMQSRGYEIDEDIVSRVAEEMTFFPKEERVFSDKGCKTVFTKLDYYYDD

Torsin-1A (Homo sapiens) [9] = target: Torsin-1A (Homo sapiens) (UniProt O14656); test: torsin A mutant lysate binding on microarrays – cell lysate, small-molecule microarray, COS7 lysate, 635/667 nm fluorescence, primary screen (AID 1150); settings: COS7 hTOR1A mutant lysate, 635 nm fluorescence, higher = more signal;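 also: score pools 667 nm emission and signal to noise measuring lysate protein binding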
[10] = test system: Sonic hedgehog protein (Shh); test: Sonic hedgehog microarray binding compounds – biochemical, small-molecule microarray, 635/667 nm fluorescence, primary screen (AID 1151); settings: 635 nm fluorescence, higher = more signal;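 also: Shh protein binding to compounds spotted on small-molecule microarray slides; score combines spot fluorescence intensity with signal-to-noise across triplicate slides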
[11] = optical density shifts of acrAB sulA E. coli – strain DRC41, OD650, 48 h, E. coli filamentation inducer project, primary screen (AID 1152); settings: higher = more signal, called active from +8 up or from −8 down;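 also: E. coli MC1000 strain DRC41 lacking acrAB efflux pump and sulA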
[12] = probe aLefty1 binding on compound microarray – biochemical, small-molecule microarray, 635/667 nm fluorescence, primary screen (AID 1153); settings: higher = more signal;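 also: score merges spot fluorescence with signal-to-noise ratio from the scanned slide images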
[13] = plasmodial surface anion channel blockers, osmotic lysis – cell-based, P. falciparum Indochina, OD700, 1 h, primary screen (AID 1154); settings: P. falciparum Indochina infected RBC osmotic lysis, higher = more signal, called active from +8 up or from −8 down
[14] = plasmodial surface anion channel blockers, osmotic lysis – cell-based, P. falciparum Indochina, OD700, 2 h, primary screen (AID 1155);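 also: lysis reports solute entry through the parasite surface anion channel PSAC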; settings: P. falciparum Indochina infected erythrocytes, higher = more signal, called active from +8 up or from −8 down
[15] = changes in parasitized red cell lysis, either direction – P. falciparum Indochina, OD700, 3 h, PSAC antagonist project, primary screen (AID 1156); settings: P. falciparum-infected erythrocytes, osmotic lysis, higher = more signal, called active from +8 up or from −8 down
[16] = plasmodial surface anion channel blockers, osmotic lysis – cell-based, P. falciparum Indochina, OD700, 18 h, primary screen (AID 1157); settings: P. falciparum Indochina infected erythrocytes, osmotic lysis OD700, 18 h; higher = more signal, called active from +8 up or from −8 down
[17] = S6 kinase pathway phospho-S6 level changes – cell-based, A549, cytoblot, luminescence, serum-stimulated, primary screen (AID 1158); settings: 5 h, higher = more signal;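 also: serum-stimulated A549 lung adenocarcinoma cells; signal is phosphorylated S6 detected by cytoblot immunostaining with HRP secondary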
[18] = target: NADPH oxidase 2 (Homo sapiens) (UniProt P04839); test: compounds shifting NOX2 Amplex Red fluorescence – cell-based, HEK293-NOX2, PMA-stimulated, NOX inhibitor project, primary screen (AID 1159); settings: 45 min, higher = more signal, called active from +8 up or from −8 down; also: test concentration not given here
Chain of NADPH oxidase 2 (Homo sapiens) (P04839 whole entry, looked up): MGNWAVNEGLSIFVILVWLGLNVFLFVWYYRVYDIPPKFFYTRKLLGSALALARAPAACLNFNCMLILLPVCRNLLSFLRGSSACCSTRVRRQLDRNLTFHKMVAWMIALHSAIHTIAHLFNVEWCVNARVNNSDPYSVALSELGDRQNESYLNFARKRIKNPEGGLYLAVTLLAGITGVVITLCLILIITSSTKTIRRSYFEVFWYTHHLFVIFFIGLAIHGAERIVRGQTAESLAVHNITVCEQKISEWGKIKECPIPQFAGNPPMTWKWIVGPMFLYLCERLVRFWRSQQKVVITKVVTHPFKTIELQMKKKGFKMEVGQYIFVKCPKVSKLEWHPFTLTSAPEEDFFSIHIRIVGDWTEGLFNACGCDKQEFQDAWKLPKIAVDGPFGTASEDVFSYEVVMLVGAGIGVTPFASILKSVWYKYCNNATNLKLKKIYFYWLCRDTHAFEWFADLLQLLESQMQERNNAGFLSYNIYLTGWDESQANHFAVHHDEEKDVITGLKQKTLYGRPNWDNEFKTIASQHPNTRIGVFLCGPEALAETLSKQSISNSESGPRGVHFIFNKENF

[19] = target: NADPH oxidase 4 (Homo sapiens) (UniProt Q9NPH5); test: compounds shifting NOX4 Amplex Red fluorescence – cell-based, HEK293-NOX4, tetracycline-induced, NOX inhibitor project, primary screen (AID 1160); settings: HEK293-NOX4, Amplex Red H2O2 fluorescence, 45 min; higher = more signal, called active from +8 up or from −8 down
Chain of NADPH oxidase 4 (Homo sapiens) (Q9NPH5 whole entry, looked up): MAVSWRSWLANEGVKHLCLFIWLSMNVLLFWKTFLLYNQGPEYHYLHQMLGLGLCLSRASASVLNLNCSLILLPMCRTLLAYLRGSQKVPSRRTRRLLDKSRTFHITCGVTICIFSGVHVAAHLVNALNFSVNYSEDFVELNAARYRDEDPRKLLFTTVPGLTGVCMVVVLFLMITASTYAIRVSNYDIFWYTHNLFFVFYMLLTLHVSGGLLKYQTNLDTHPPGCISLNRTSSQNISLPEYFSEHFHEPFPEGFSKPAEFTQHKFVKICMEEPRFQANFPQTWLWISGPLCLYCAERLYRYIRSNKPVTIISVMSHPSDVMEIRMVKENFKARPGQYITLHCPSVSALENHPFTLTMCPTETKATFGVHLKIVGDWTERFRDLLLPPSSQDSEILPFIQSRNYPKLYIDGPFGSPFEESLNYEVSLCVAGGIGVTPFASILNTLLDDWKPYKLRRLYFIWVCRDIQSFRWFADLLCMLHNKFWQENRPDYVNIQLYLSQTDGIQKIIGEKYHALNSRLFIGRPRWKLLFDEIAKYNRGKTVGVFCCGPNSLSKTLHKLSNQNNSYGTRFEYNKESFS

[20] = target: NADPH oxidase 5 (Homo sapiens) (UniProt Q96PH1); test: compounds shifting NOX5 Amplex Red fluorescence – cell-based, HEK293-NOX5, NOX inhibitor project, primary screen (AID 1161); settings: HEK293-NOX5, ionomycin, 45 min, higher = more signal
Chain of NADPH oxidase 5 (Homo sapiens) (Q96PH1 whole entry, looked up): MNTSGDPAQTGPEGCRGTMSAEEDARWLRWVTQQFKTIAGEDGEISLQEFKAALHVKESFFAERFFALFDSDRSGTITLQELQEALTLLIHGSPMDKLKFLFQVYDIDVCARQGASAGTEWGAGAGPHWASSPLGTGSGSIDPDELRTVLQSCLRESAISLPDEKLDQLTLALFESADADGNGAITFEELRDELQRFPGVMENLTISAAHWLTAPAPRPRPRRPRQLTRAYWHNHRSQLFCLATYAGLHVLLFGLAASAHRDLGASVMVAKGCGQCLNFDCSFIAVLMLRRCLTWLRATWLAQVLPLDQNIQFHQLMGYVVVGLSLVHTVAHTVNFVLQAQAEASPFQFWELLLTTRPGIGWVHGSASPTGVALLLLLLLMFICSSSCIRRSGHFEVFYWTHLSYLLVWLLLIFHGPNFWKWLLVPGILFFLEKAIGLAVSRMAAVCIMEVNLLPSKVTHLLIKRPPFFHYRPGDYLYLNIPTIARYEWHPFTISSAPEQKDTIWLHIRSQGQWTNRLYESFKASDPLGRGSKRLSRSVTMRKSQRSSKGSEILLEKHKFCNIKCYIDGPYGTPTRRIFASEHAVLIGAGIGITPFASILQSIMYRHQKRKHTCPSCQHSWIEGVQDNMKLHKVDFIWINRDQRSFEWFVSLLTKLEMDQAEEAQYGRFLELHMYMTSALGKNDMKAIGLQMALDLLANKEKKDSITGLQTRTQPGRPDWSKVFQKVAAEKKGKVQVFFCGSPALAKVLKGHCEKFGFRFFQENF

Structure (SMILES)	composite z-score [1]	z-score [2]	z-score [3]	z-score [4]	z-score [5]	composite z-score [6]	composite z-score [7]	composite z-score (Torsin-1A (Homo sapiens) [8])	composite z-score (Torsin-1A (Homo sapiens) [9])	composite z-score [10]	z-score [11]	composite z-score [12]	z-score [13]	z-score [14]	z-score [15]	z-score [16]	z-score [17]	z-score [18]	z-score [19]	z-score [20]
CCN1C(=O)[C@H]2[C@H]3[C@H](O)[C@H](O)CC(=NOC[C@@H](O)COCc4ccco4)[C@@H]3CC[C@H]2C1=O	0.0867 and 0.192	0.343 (inactive) and 0.422 (inactive)	-1.34 (inactive) and -0.00909 (inactive)	-0.746 (inactive) and 1.6 (inactive)	0.463 (inactive) and 0.503 (inactive)	-0.503 and -0.321	-0.324 and -0.15	3.48 and 0.374	3.12 and 0.272	2.1 and 1.78	-0.423 (inactive) and -0.268 (inactive)	-0.0877 and -0.101	-0.0538 (inactive) and 1.03 (inactive)	-0.0403 (inactive) and 0.0127 (inactive)	-0.534 (inactive) and 1.78 (inactive)	-0.21 (inactive) and 0.464 (inactive)	0.485 and 0.312	-0.535 (inactive) and 0.394 (inactive)	-1.86 (inactive) and -0.599 (inactive)	-0.844 and -0.174
C=CCN(C(=O)C1N(C(C)(C)CO)C(=O)C2C(C(=O)O)C3C=CC21O3)c1ccc(OC)cc1 (stereo not given)	-0.737 and -0.572	-0.265 (inactive) and -0.156 (inactive)	1.42 (inactive)	-0.761 (inactive) and -0.501 (inactive)	-1.27 (inactive) and -0.62 (inactive)	-1.73 and -1.67	-0.227 and -0.38	-2.67 and -1.85	-1.25 and -2.3	-0.639 and -2.16	2.14 (inactive) and 0.776 (inactive)	-0.0544 and -0.333	2.3 (inactive) and -0.0606 (inactive)	-0.613 (inactive) and -0.0765 (inactive)	-1.82 (inactive) and 0.228 (inactive)	-0.646 (inactive) and -0.183 (inactive)	0.228 and -0.0837	0.833 (inactive) and -0.0915 (inactive)	-2.16 (inactive) and -2.56 (inactive)	0.782 and -1.03
C[C@@]1([C@@H](NC(=O)Cc2ccccc2)c2ccc(-c3ccccc3)cc2)C[C@H]1C1CCCCC1	1.42 and 1.03 and 0.799	-4.75 (inactive) and -1.29 (inactive) and -1.07 (inactive)	-0.411 (inactive) and -0.255 (inactive) and 0.378 (inactive)	-0.957 (inactive) and -0.185 (inactive) and -0.375 (inactive)	-1.27 (inactive) and 0.614 (inactive) and 0.79 (inactive)	2.11 and 0.863 and -0.261	0.846 and 1.64 and -0.328	0.0326 and 1.34 and 0.296	0.621 and 0.522 and 0.821	-1.33 and -0.836 and -0.607	-1.01 (inactive) and -1.14 (inactive) and -2.63 (inactive)	1.31 and 1.96 and -0.533	2.55 (inactive) and 0.584 (inactive) and 10.1 (active)	-0.208 (inactive) and 0.325 (inactive) and 1.68 (inactive)	1.01 (inactive) and 1.19 (inactive) and 0.922 (inactive)	-1.51 (inactive) and 0.741 (inactive) and 0.644 (inactive)	1.28 and -0.396 and -0.729	-4.2 (inactive) and -0.505 (inactive) and -1.36 (inactive)	-5.91 (inactive) and -3.11 (inactive) and -1.7 (inactive)	-3.09 and 0.173 and 0.832
Cc1ccc(S(=O)(=O)N[C@H]2COC(=O)[C@@H](Cc3ccccc3)NC(=O)[C@@H](C)COC(=O)CC=C[C@@H]2C)cc1	0.089 and 0.0949	0.0143 (inactive) and -1.15 (inactive)	-0.166 (inactive) and -1.8 (inactive)	-0.746 (inactive) and 0.834 (inactive)	-0.899 (inactive) and -0.0204 (inactive)	-0.236 and -0.154	-0.234 and -0.158	0.143 and 0.354	0.254 and 0.289	1.07 and 1.29	-0.193 (inactive) and 0.569 (inactive)	-0.232 and -0.0645	0.649 (inactive) and 1.51 (inactive)	0.237 (inactive) and 0.491 (inactive)	0.377 (inactive) and 1.9 (inactive)	0.252 (inactive) and 0.148 (inactive)	0.0356 and 0.201	-0.34 (inactive) and 0.252 (inactive)	-0.302 (inactive) and -0.127 (inactive)	0.189 and 0.00698
CC(=O)OC[C@H]1O[C@H](C#CC(C)(C)C)C=C[C@@H]1OC(C)=O	-0.0516	0.13 (inactive)	0.992 (inactive)	-0.162 (inactive)	1.35 (inactive)	1.58	-0.0331	0.835	-0.392	0.953	0.192 (inactive)	-0.0969	-0.184 (inactive)	0.0987 (inactive)	-0.537 (inactive)	-0.0954 (inactive)	-0.675	1.5 (inactive)	0.847 (inactive)	0.943
CC(CO)N1C(=O)[C@@H]2C3C(=O)OCCC=C[C@H]3OC23C=CCN(c2ccc4ccccc4c2)C(=O)[C@@H]13 (stereo not given in full)	-0.758 and -0.416	0.0425 (inactive) and 0.0276 (inactive)	0.87 (inactive) and 1.11 (inactive)	0.199 (inactive) and 0.756 (inactive)	-0.345 (inactive) and 0.0714 (inactive)	-0.809 and -0.937	-0.0933 and -0.584	-1.95 and -1.75	-1.23 and -1.14	0.0707 and -0.262	-0.562 (inactive) and -0.929 (inactive)	-0.0015 and -0.673	3.31 (inactive) and 4.57 (inactive)	1.28 (inactive) and 0.577 (inactive)	1.18 (inactive) and 0.724 (inactive)	0.652 (inactive) and 0.282 (inactive)	-0.631 and -0.363	1.68 (inactive) and 1.25 (inactive)	0.411 (inactive) and 1.05 (inactive)	2.69 and 2.08

From PubChem BioAssay
